# Results filed as inconclusive are left out. Where a call stands in place of a potency, no number is given. Values without a mark were called inactive. Calls of active or inactive are those of the source. Unless noted, calls come from the whole dose curve; as a rule, active = well fitted curve in the direction sought with a large enough effect in the repeat runs; inconclusive = weak or mixed curves; inactive = no such curve, though single readings can be large; an effect the other way counts as inactive or inconclusive.
# How the values were obtained:
# [1] = qHTS assay to identify small molecule agonists of the peroxisome proliferator-activated receptor delta (PPARd) signaling pathway - cell viability counter screen (AID 743211); note: nearly all actives have a fitted effect of over 55% in size; note: potency is the fitted concentration of half-maximal effect
# How it was run: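 Viability was measured as CellTiter-Glo luminescence (30 min, room temperature) in the same wells as the beta-lactamase readout. GeneBLAzer PPARd UAS-bla HEK293H cells received compound after 5 h plating and were incubated 17 h at 37 C.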
# [2] = qHTS assay to identify small molecule antagonists of the peroxisome proliferator-activated receptor delta (PPARd) signaling pathway - cell viability counter screen (AID 743213); note: nearly all actives have a fitted effect of over 50% in size; note: potency is the fitted concentration of half-maximal effect
# How it was run: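 PPARd-bla HEK293H cells (3000/well) got compound plus 300 nM L165041 agonist for 17 h at 37 C. Viability in the same wells came from CellTiter-Glo luminescence after 30 min at room temperature.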
# [3] = qHTS assay to identify small molecule agonists of the farnesoid-X-receptor (FXR) signaling pathway - cell viability counter screen (AID 743218); note: nearly all actives have a fitted effect of over 45% in size; note: potency is the fitted concentration of half-maximal effect
# How it was run: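 Cells were seeded, left 5 h at 37 C and 5% CO2, then dosed with compound in DMSO for 16 h. After the beta-lactamase FRET read, CellTiter-Glo was added and luminescence measured 30 min later.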
# [4] = qHTS assay to identify small molecule antagonists of the farnesoid-X-receptor (FXR) signaling pathway - cell viability counter screen (AID 743221; active = well fitted cell-killing curve with a large enough effect in the repeat runs, not every such curve was filed as active; note: nearly all actives have a fitted effect of over 50% in size; note: potency is the fitted concentration of half-maximal effect)
# How it was run: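 Cytotoxicity counter screen run in the FXR-bla reporter wells: HEK 293T cells exposed to compound with 50 uM (final) chenodeoxycholic acid for 16 h, 37 C, then viability measured by CellTiter-Glo luminescence after 30 min, room temperature.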
# [5] = target: Vitamin D3 receptor (Homo sapiens) (UniProt P11473); experiment: qHTS assay to identify small molecule agonists of the vitamin D receptor (VDR) signaling pathway (AID 743222; calls by dose curve)
# How it was run: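 Cells carrying a VDR-driven beta-lactamase reporter are seeded at 2,000 per well and rested 4 h. Compounds in DMSO are added for 16 h at 37C, and FRET substrate fluorescence is measured after 2 h at room temperature.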
# [6] = target: Vitamin D3 receptor (Homo sapiens) (UniProt P11473); experiment: qHTS assay to identify small molecule antagonists of the vitamin D receptor (VDR) signaling pathway (AID 743223; active = well fitted inhibition curve with a large enough effect in the signal ratio in the repeat runs, not every such curve was filed as active; the % refers to the signal ratio)
# How it was run: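 Antagonist mode: compound added to VDR-bla cells alongside agonist 1alpha,25-dihydroxyvitamin D3 (3 nM final), incubation 16 h at 37C. Read-out is LiveBLAzer FRET fluorescence, 2 h at room temperature.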
# [7] = qHTS assay to identify small molecule antagonists of the vitamin D receptor (VDR) signaling pathway - cell viability counter screen (AID 743225); note: nearly all actives have a fitted effect of over 50% in size; note: potency is the fitted concentration of half-maximal effect
# How it was run: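 Cytotoxicity counter screen read by CellTiter-Glo luminescence (30 min, room temperature) in the same wells as the VDR-bla antagonist readout. HEK 293T VDR-UAS-bla cells had 16 h at 37C with compound and 3 nM (final) 1-alpha,25-dihydroxyvitamin D3, then 2 h with FRET substrate.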
# [8] = qHTS assay to identify small molecule agonists of the NFkB signaling pathway - cell viability counter screen (AID 1159515; calls by dose curve; note: nearly all actives have a fitted effect of over 55% in size; note: potency is the fitted concentration of half-maximal effect)
# How it was run: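 Cells are seeded (2,000 NFkB-bla ME-180 per well), rested overnight, and dosed with DMSO-dissolved compounds for 5 hr at 37 C. Viability is then read by CellTiter-Glo luminescence after 30 min at room temperature.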
# [9] = qHTS assay to identify small molecule agonists of the endoplasmic reticulum stress response signaling pathway (AID 1159516; active = well fitted activation curve with a large enough effect in the signal ratio in the repeat runs, not every such curve was filed as active; the % refers to the signal ratio)
# How it was run: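 Cells are seeded at 1,500 per well and incubated overnight. Compounds in DMSO are added for 5 hr at 37 C, then beta-lactamase FRET substrate for 2 hr at room temperature, and fluorescence at 460 and 530 nm is measured.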
# [10] = target: Nuclear receptor ROR-gamma (Homo sapiens) (UniProt P51449); experiment: qHTS assay to identify small molecule antagonists of the retinoid-related orphan receptor gamma (ROR-gamma) signaling pathway (AID 1159521; note: nearly all actives have a fitted effect of over 50% in size; note: potency is the fitted concentration of half-maximal effect)
# How it was run: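 Antagonist read-out: drop in luminescence (ONE-Glo) from an RORE-LUC reporter in CHO cells with doxycycline-inducible ROR-gamma; 2 hr compound pretreatment, 1 uM doxycycline, 16 hr incubation at 37 C.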
# [11] = qHTS assay to identify small molecule agonists of the AP-1 signaling pathway - cell viability counter screen (AID 1159525; calls by dose curve; note: nearly all actives have a fitted effect of over 55% in size; note: potency is the fitted concentration of half-maximal effect)
# How it was run: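 Intracellular ATP by Cell Titer Glo luminescence (30 min, RT) in the same ME-180 AP-1-bla wells after the 5 h compound exposure at 37 °C. Normalised to tetra n-octyl ammonium bromide and DMSO controls.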
# [12] = qHTS assay to identify small molecule agonists of the AP-1 signaling pathway (AID 1159526; calls by dose curve; note: potency is the fitted concentration of half-maximal effect)
# [13] = target: Retinoic acid receptor RXR-alpha (Homo sapiens) (UniProt P19793); experiment: qHTS assay to identify small molecule agonists of the RXR signaling pathway (AID 1159527; calls by dose curve; note: nearly all actives have a fitted effect of over 35% in size; note: potency is the fitted concentration of half-maximal effect)
# How it was run: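 Agonist-mode beta-lactamase reporter assay: HEK 293T RXR-alpha-UAS-bla cells treated 16 hr at 37 C with compounds, 9-cis retinoic acid as positive control. LiveBLAzer FRET substrate, 405 nm excitation, 460/530 nm emission.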
# [14] = qHTS assay to identify small molecule agonists of the vitamin D receptor (VDR) signaling pathway - cell viability counter screen (AID 743224); note: nearly all actives have a fitted effect of over 50% in size; note: potency is the fitted concentration of half-maximal effect
# How it was run: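 Cells: VDR-bla, 2,000/well, settled 4 h. Treatment: compounds in DMSO, 16 h, 37C/5% CO2. Readout: CellTiter-Glo luminescence after 30 min RT.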
# [15] = qHTS assay to identify small molecule agonists of the endoplasmic reticulum stress response signaling pathway - cell viability counter screen (AID 1159517; calls by dose curve)
# How it was run: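 ESRE-bla HeLa cells (1,500/well) were plated overnight at 37 C and exposed to compounds for 5 hr. After the 2 hr beta-lactamase substrate read, CellTiter-Glo went into the same wells, and luminescence was read after 30 min at room temperature.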
# [16] = qHTS assay to identify small molecule antagonists of the retinoid-related orphan receptor gamma (ROR-gamma) signaling pathway - cell viability counter screen (AID 1159520); note: nearly all actives have a fitted effect of over 50% in size
# How it was run: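 Cytotoxicity was read from cellular ATP (CellTiter-Glo luminescence) after 16 hr at 37 C with 1 uM doxycycline induction. The inducer was added 2 hr after compound transfer to Tet-on ROR gamma CHO cells.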
# [17] = target: Peroxisome proliferator-activated receptor delta (Homo sapiens) (UniProt Q03181); experiment: qHTS assay to identify small molecule agonists of the peroxisome proliferator-activated receptor delta (PPARd) signaling pathway (AID 743212; calls by dose curve)
# How it was run: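 Beta-lactamase reporter readout: a ratiometric FRET signal from the LiveBLAzer substrate after 2 h at room temperature. Compound exposure at 37 °C in PPARδ-bla HEK293H cells driven by an upstream activator sequence.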
# [18] = target: Peroxisome proliferator-activated receptor delta (Homo sapiens) (UniProt Q03181); experiment: qHTS assay to identify small molecule antagonists of the peroxisome proliferator-activated receptor delta (PPARd) signaling pathway (AID 743215; active = well fitted inhibition curve with a large enough effect in the signal ratio in the repeat runs, not every such curve was filed as active; the % refers to the signal ratio;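 note: cells stimulated with agonist L165041 at 300 nM final during compound exposure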; note: potency is the fitted concentration of half-maximal effect)
# How it was run: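 Cells: HEK293H with a UAS-driven beta-lactamase reporter responsive to PPARd. Compounds were co-added with L165041 (300 nM, final) and incubated 17 h at 37 C before a 2 h room-temperature FRET substrate step and fluorescence reading.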
# [19] = target: Bile acid receptor (Homo sapiens) (UniProt Q96RI1); experiment: qHTS assay to identify small molecule antagonists of the farnesoid-X-receptor (FXR) signaling pathway (AID 743217; active = well fitted inhibition curve with a large enough effect in the signal ratio in the repeat runs, not every such curve was filed as active; the % refers to the signal ratio; note: potency is the fitted concentration of half-maximal effect)
# How it was run: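 Cells carrying a UAS-driven beta-lactamase reporter (GeneBLAzer FXR-UAS-bla HEK 293T) were plated and rested 5 h at 37 °C. Compounds in DMSO were added alongside chenodeoxycholic acid agonist at 50 uM final and left 16 h at 37 °C before FRET substrate readout.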
# [20] = target: Bile acid receptor (Homo sapiens) (UniProt Q96RI1); experiment: qHTS assay to identify small molecule agonists of the farnesoid-X-receptor (FXR) signaling pathway (AID 743220; active = well fitted activation curve with a large enough effect in the signal ratio in the repeat runs, not every such curve was filed as active; the % refers to the signal ratio; note: potency is the fitted concentration of half-maximal effect)
# How it was run: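 FXR-UAS-bla HEK 293T cells carrying a UAS-driven beta-lactamase reporter were plated for 5 h at 37C/5% CO2, then exposed to DMSO-dissolved Tox21 10K compounds for 16 h at 37C. A LiveBLAzer B/G FRET substrate was loaded for 2 h at room temperature before fluorescence reading.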
# Sequence of Vitamin D3 receptor (Homo sapiens) (P11473 whole entry, looked up): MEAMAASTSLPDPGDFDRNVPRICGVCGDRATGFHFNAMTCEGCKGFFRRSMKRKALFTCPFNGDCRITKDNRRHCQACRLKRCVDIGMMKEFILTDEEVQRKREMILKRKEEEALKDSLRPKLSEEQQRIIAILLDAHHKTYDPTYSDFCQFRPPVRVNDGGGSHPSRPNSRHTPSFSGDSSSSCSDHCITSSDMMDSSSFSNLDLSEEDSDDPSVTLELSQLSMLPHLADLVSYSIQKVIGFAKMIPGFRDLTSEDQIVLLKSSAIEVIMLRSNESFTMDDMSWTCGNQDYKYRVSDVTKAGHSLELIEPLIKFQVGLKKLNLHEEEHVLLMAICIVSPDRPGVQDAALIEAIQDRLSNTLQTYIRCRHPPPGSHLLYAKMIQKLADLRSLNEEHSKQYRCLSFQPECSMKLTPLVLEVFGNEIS
# Sequence of Bile acid receptor (Homo sapiens) (Q96RI1 whole entry, looked up): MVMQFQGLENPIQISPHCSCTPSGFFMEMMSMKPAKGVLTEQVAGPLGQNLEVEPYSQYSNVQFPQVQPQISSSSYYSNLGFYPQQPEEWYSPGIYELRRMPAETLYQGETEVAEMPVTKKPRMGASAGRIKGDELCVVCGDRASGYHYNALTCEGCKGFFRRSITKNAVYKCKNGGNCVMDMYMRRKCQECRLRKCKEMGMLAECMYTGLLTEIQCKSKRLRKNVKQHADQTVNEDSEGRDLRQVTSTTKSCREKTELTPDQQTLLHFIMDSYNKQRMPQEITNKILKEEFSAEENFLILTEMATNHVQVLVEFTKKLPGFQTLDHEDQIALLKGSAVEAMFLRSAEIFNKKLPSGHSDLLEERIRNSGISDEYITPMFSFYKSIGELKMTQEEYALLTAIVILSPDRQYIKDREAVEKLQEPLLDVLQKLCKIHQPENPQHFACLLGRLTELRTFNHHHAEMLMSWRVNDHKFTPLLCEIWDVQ
# Sequence of Retinoic acid receptor RXR-alpha (Homo sapiens) (P19793 whole entry, looked up): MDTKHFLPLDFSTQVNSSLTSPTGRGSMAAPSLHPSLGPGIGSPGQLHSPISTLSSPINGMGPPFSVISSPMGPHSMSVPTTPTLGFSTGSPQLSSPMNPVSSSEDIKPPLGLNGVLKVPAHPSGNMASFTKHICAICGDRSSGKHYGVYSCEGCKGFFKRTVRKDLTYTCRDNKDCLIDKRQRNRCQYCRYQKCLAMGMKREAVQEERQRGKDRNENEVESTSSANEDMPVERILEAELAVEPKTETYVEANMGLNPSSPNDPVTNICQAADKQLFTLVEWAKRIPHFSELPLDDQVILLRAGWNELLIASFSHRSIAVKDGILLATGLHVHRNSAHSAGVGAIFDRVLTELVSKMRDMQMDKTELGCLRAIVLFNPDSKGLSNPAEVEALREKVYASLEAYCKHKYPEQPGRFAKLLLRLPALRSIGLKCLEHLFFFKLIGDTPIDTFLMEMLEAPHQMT
# Sequence of Peroxisome proliferator-activated receptor delta (Homo sapiens) (Q03181 whole entry, looked up): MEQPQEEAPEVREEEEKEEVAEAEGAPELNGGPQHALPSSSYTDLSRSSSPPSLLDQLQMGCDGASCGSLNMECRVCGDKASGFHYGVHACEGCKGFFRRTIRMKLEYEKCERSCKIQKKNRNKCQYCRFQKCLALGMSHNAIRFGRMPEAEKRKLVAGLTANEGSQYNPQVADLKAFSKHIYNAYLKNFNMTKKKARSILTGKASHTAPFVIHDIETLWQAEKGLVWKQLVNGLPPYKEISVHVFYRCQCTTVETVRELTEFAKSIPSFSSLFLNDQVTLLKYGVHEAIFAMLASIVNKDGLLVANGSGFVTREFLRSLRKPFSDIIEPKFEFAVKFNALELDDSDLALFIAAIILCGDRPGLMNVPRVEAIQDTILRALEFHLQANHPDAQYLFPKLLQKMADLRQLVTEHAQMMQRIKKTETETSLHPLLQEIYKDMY
Compound,Potency [1],Potency [2],Potency [3],Potency [4],Potency [5],Potency [6],Potency [7],Potency [8],Potency [9],Potency [10],Potency [11],Potency [12],Potency [13],Potency [14],Potency [15],Potency [16],Potency [17],Potency [18],Potency [19],Potency [20]
OC1CCCc2ccccc21 (centres undefined),inactive,inactive,inactive,inactive,inactive,inactive,inactive,inactive,inactive,inactive,inactive,inactive,inactive,–,–,–,–,–,–,–
COCCOc1cc2cc(C(=O)NC3CCN(C(C)C)CC3)n(CC(=O)Nc3ccc(Cl)cn3)c2cn1,inactive,inactive,inactive,inactive,inactive,–,inactive,inactive,–,inactive,inactive,inactive,inactive,inactive,inactive,inactive,–,–,–,–
CCN(CC)C(=O)c1cc(S(=O)(=O)Cc2ccccc2)c(N2CCC(c3ccccc3)CC2)cc1N(CC)CCN(C)C,21.6 µM (active),6.84 µM (active),–,–,inactive,–,17.2 µM (active),21.6 µM (active),inactive,21.4 µM (active),17.2 µM (active),–,–,–,–,–,inactive,17.2 µM (active),inactive,–
COC(=O)C1=C(C)NC(C)=C(C(=O)OCCN2CCN(C(c3ccccc3)c3ccccc3)CC2)C1c1cccc([N+](=O)[O-])c1 (centres undefined),–,–,–,–,–,–,inactive,inactive,inactive,–,inactive,–,–,inactive,–,–,–,–,11.9 µM (active),–
O=S(=O)(O)c1ccccc1/C=C/c1ccc(-c2ccc(/C=C/c3ccccc3S(=O)(=O)O)cc2)cc1,inactive,–,inactive,inactive,–,–,inactive,inactive,–,inactive,inactive,31.3 µM (active),35.2 µM (active),–,inactive,inactive,–,–,–,31.3 µM (active)
CC[C@H](C)COC(=O)/C=C/c1ccc(N=Cc2ccc(OC)cc2)cc1,inactive,–,inactive,inactive,inactive,–,–,inactive,inactive,inactive,–,–,–,–,–,–,–,–,inactive,–
C[Si](Cl)(c1ccccc1)c1ccccc1,inactive,inactive,inactive,inactive,inactive,inactive,inactive,inactive,inactive,–,inactive,–,inactive,inactive,–,–,inactive,inactive,inactive,inactive
O=C1C(c2[nH]c3ccc(S(=O)(=O)O)cc3c2O)=Nc2ccc(S(=O)(=O)O)cc21,inactive,inactive,inactive,inactive,inactive,inactive,inactive,inactive,inactive,–,inactive,inactive,–,inactive,–,–,–,inactive,–,–
S=C([S-])NCCNC(=S)[S-].S=C([S-])NCCNC(=S)[S-].[Mn+2].[Zn+2],inactive,inactive,–,inactive,inactive,–,inactive,inactive,inactive,–,inactive,–,–,–,–,–,–,–,–,–
CCN(CCN)c1cccc(C)c1,inactive,inactive,–,inactive,inactive,inactive,inactive,inactive,–,inactive,inactive,inactive,–,inactive,inactive,inactive,–,–,–,–
CCCCCCCCCCCCOC(=O)c1ccc(O)cc1,34.9 µM (active),–,49.3 µM (active),–,inactive,inactive,inactive,inactive,inactive,inactive,55.4 µM (active),–,inactive,–,–,–,inactive,inactive,44 µM (active),–
[Cl][Pt-2]([Cl])([Cl])[Cl],inactive,inactive,inactive,inactive,inactive,inactive,–,inactive,inactive,inactive,inactive,–,–,–,–,–,–,inactive,inactive,–
CC(=O)Oc1cc2c(s1)CCN(C(C(=O)C1CC1)c1ccccc1F)C2 (centres undefined),inactive,inactive,inactive,inactive,inactive,–,–,inactive,inactive,inactive,inactive,inactive,–,inactive,–,–,inactive,inactive,–,–
Cc1cc(C(C#N)c2ccc(Cl)cc2)c(Cl)cc1NC(=O)c1cc(I)cc(I)c1O (centres undefined),29.8 µM (active),–,–,29.8 µM (active),–,–,inactive,inactive,inactive,–,inactive,–,–,inactive,–,–,–,–,–,–
O=c1oc2cc(O)ccc2c2oc3cc(O)ccc3c12,inactive,inactive,inactive,inactive,–,–,inactive,inactive,–,inactive,inactive,inactive,–,inactive,inactive,inactive,–,–,–,–
Cc1c(C)c2c(c(C)c1O)CC[C@@](C)(CCC[C@H](C)CCC[C@H](C)CCCC(C)C)O2,inactive,inactive,inactive,inactive,inactive,inactive,inactive,inactive,–,inactive,inactive,inactive,inactive,–,inactive,inactive,inactive,inactive,–,–
Nc1nc(N)nc(-c2cc(Cl)ccc2Cl)n1,inactive,inactive,–,inactive,–,–,–,inactive,–,inactive,inactive,inactive,inactive,inactive,inactive,inactive,inactive,inactive,inactive,–
CNC(=O)c1ccccc1Sc1ccc2c(/C=C/c3ccccn3)n[nH]c2c1,–,18.8 µM (active),–,–,–,–,23.9 µM (active),inactive,inactive,inactive,inactive,inactive,–,29.8 µM (active),–,–,–,–,–,–

# — PubChem BioAssay (Tox21)
